# Measurements as given in PubChem BioAssay (Tox21).
# Records with an inconclusive call do not appear. A call without a number means that no potency is given here. Some structures have more than one record in an assay (separate samples or runs), and their calls can disagree. Calls of active or inactive are those of the source. Unless noted, calls come from the whole dose curve; as a rule, active = well fitted curve in the direction sought with a large enough effect in the repeat runs; inconclusive = weak or mixed curves; inactive = no such curve, though single readings can be large; an effect the other way counts as inactive or inconclusive.
# Tests used:
# [1] = qHTS assay to identify small molecule agonists of the estrogen receptor beta (ER-beta) signaling pathway - cell viability counter screen (AID 1259380); note: nearly all actives have a fitted effect of over 30% in size; note: potency is the fitted concentration of half-maximal effect
# Summary of the method: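 Same-well viability counter screen. Cells: ER-beta-UAS-bla HEK293T, plated 6 hr before compound, in 2% charcoal-stripped FBS. Compound exposure 16 hr, 37C; viability by CellTiter-Glo luminescence after 30 min at room temperature.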
# [2] = qHTS assay to identify small molecule antagonists of the estrogen receptor beta (ER-beta) signaling pathway - cell viability counter screen (AID 1259382);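 note: HEK293T cells carrying ER-beta-UAS-bla reporter stimulated with estradiol; series mostly up to about 92 µM; nearly all actives have a fitted effect of over 55% in size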
# Summary of the method: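 Following a 6 hr plating period, HEK293T cells carrying a UAS-driven beta-lactamase reporter under ER-beta control received compounds and 1nM E2 (final). After 16 hr at 37C and 2 hr substrate loading, CellTiter-Glo luminescence indicated viability.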
# [3] = qHTS assay to identify small molecule agonists of the estrogen receptor alpha (ER-alpha) signaling pathway in the presence of an antagonist - cell viability counter screen (AID 1259386);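 note: series mostly up to about 92 µM; cells exposed to compounds for 22 h at 37 °C before the viability read; nearly all actives have a fitted effect of over 30% in size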
# Summary of the method: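 Cells are starved of estrogens for 5 days in charcoal-stripped serum, seeded for 24hr and co-treated with ICI-182,780 (10.0nM final) and test compounds. After 22hr at 37C, viability is read as CellTiter-Fluor fluorescence.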
# [4] = target: Progesterone receptor (Homo sapiens) (UniProt P06401); assay: qHTS assay to identify small molecule agonists of the progesterone receptor (PR) signaling pathway (AID 1346784; calls by dose curve; note: nearly all actives have a fitted effect of over 30% in size; note: potency is the fitted concentration of half-maximal effect)
# Summary of the method: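 PR-UAS-bla HEK 293T cells carrying a UAS-driven beta-lactamase reporter were seeded in medium with 2% charcoal-stripped FBS, preincubated 6 hr at 37C, then exposed to compounds in DMSO for 16 hr; agonism was read by LiveBLAzer B/G FRET fluorescence.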
# [5] = qHTS assay to identify small molecule antagonists of the progesterone receptor (PR) signaling pathway - cell viability counter screen (AID 1346798); note: series mostly up to about 92 µM; nearly all actives have a fitted effect of over 50% in size
# Summary of the method: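 PR-UAS-bla HEK293T cells in medium with 2% charcoal-stripped FBS were treated with compounds plus R5020 for 16 hr at 37C. Cell viability was then read by CellTiter-Glo luminescence after 30 min at room temperature in the same wells.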
# [6] = qHTS assay to identify small molecule antagonists of the TGF-beta/Smad signaling pathway - cell viability counter screen (AID 1346824); note: nearly all actives have a fitted effect of over 50% in size
# Summary of the method: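 SBE-bla HEK 293T cells were plated overnight at 37 C, then given compounds in DMSO plus TGF-beta1 (added as 0.25 ng/mL solution) for 5 hr. After the bla read, CellTiter-Glo was added to the same wells and luminescence read after 30 min at room temperature.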
# [7] = qHTS assay to identify small molecule agonists of the TGF-beta/Smad signaling pathway - cell viability counter screen (AID 1346829); note: top concentration of the series differs between compounds; nearly all actives have a fitted effect of over 45% in size
# Summary of the method: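 Luminescence from CellTiter-Glo, read after a 30 min room-temperature incubation, gives cell viability of SBE-bla HEK 293T cells treated 5 hr with compounds at 37 C.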
# [8] = qHTS assay to identify small molecule agonists of the TGF-beta/Smad signaling pathway (AID 1346859; active = well fitted activation curve with a large enough effect in the signal ratio in the repeat runs, not every such curve was filed as active; the % refers to the signal ratio; note: series mostly up to about 77 µM)
# Summary of the method: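 HEK 293T cells stably carrying a beta-lactamase reporter driven by the Smad binding element were seeded overnight, exposed to DMSO-dissolved compounds for 5 hr at 37 C, 5% CO2, then loaded with FRET substrate for 2 hr at room temperature.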
# [9] = Human pregnane X receptor (PXR) small molecule agonists, qHTS cell viability counter screen (AID 1346977); note: nearly all actives have a fitted effect of over 50% in size; note: potency is the fitted concentration of half-maximal effect
# Summary of the method: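 PXR-Luc HepG2 cells in medium with 5% charcoal-stripped FBS were pre-incubated 5hr, then exposed to compounds for 24hr at 37C. Viability was read in the same wells by CellTiter-Fluor fluorescence, reagent added after 23hr with a 1hr incubation.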
# [10] = Caspase-3/7 induction in HepG2 cells by small molecules, qHTS assay (AID 1346978); note: nearly all actives have a fitted effect of over 15% in size
# Summary of the method: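 Wild-type HepG2 cells (2,000/well) were settled 5 h at 37 C, 5% CO2, then exposed to compounds in DMSO for 17 h. Caspase-3/7 activity was read by luminescence 30 min after adding Caspase-Glo 3/7 reagent at room temperature.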
# [11] = Caspase-3/7 induction in CHO-K1 cells by small molecules, qHTS cell viability counter screen (AID 1346979); note: nearly all actives have a fitted effect of over 35% in size; note: potency is the fitted concentration of half-maximal effect
# Summary of the method: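 Wild-type CHO-K1 cells were seeded at 1,500 per well, rested 5hr at 37 C, then exposed to compounds in DMSO. After 16hr, CellTiter-Fluor reagent was added and fluorescence read 1hr later as the viability measure.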
# [12] = Caspase-3/7 induction in CHO-K1 cells by small molecules, qHTS assay (AID 1346980); note: nearly all actives have a fitted effect of over 15% in size
# Summary of the method: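 Wild-type cells were seeded at 1,500 per well and settled 5 hr at 37 C, 5% CO2, then exposed to DMSO-dissolved compounds for 17 hr. Caspase-Glo 3/7 reagent was added, and luminescence was read after 30min at room temperature.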
# [13] = qHTS assay to identify small molecule agonists or antagonists of the thyroid stimulating hormone receptor (TSHR) signaling pathway - wild type cell line counter screen (AID 1259384; calls by dose curve)
# Summary of the method: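 Wild-type HEK293 cells were plated 18 h at 37 C/5% CO2, pin-dosed with compound plus Ro20-1724 medium, held 30 min at room temperature, then given cAMP-d2 and anti-cAMP-cryptate; fluorescence was read after 1 h. Fifteen concentrations, triplicate.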
# [14] = target: Thyrotropin receptor (Homo sapiens) (UniProt P16473); assay: qHTS assay to identify small molecule antagonists of the thyroid stimulating hormone receptor (TSHR) signaling pathway (AID 1259385; calls by dose curve; note: nearly all actives have a fitted effect of over 20% in size)
# Summary of the method: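 TSHR-HEK293 cells were plated and held 18 h at 37C/5% CO2, then given compound plus Ro20-1724 and stimulated with TSH at 1.5 ng/mL final. After 30 min at room temperature, cAMP was detected with cAMP-d2/anti-cAMP-cryptate (1 h) by fluorescence.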
# [15] = target: Progesterone receptor (Homo sapiens) (UniProt P06401); assay: qHTS assay to identify small molecule antagonists of the progesterone receptor (PR) signaling pathway (AID 1346795; active = well fitted inhibition curve with a large enough effect in the signal ratio in the repeat runs, not every such curve was filed as active; the % refers to the signal ratio)
# Summary of the method: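 PR-UAS-bla HEK293T cells carrying a UAS-driven beta-lactamase reporter were plated in medium with 2% charcoal-stripped FBS and rested 6 hr at 37C. Compounds were added with 1 nM R5020 (final) for 16 hr, then FRET substrate loaded 2 hr at room temperature.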
# [16] = qHTS assay to identify small molecule agonists of the progesterone receptor (PR) signaling pathway - cell viability counter screen (AID 1346799; calls by dose curve; note: nearly all actives have a fitted effect of over 45% in size; note: potency is the fitted concentration of half-maximal effect)
# Summary of the method: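 PR-UAS-bla HEK293T cells, 3,000 per well in medium with 2% charcoal-stripped FBS, were preincubated 6 hr at 37C, then exposed to compounds for 16 hr; viability was read as CellTiter-Glo luminescence after 30 min at room temperature.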
# [17] = target: Thyrotropin-releasing hormone receptor (Homo sapiens) (UniProt P34981); assay: qHTS assay to identify small molecule antagonists of the thyrotropin-releasing hormone receptor (TRHR) signaling pathway (AID 1346877; active = well fitted inhibition curve with a large enough effect in the repeat runs, not every such curve was filed as active; note: series mostly up to about 51 µM)
# Summary of the method: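 Cells (TRHR-HEK293) are plated and kept 18 h at 37 °C/5% CO2. A calcium-sensitive dye is added for 2 h, compound follows for 5 min at room temperature, and TRH is then given at 1 nM final.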
# [18] = target: Thyrotropin-releasing hormone receptor (Homo sapiens) (UniProt P34981); assay: qHTS assay to identify small molecule agonists of the thyrotropin-releasing hormone receptor (TRHR) signaling pathway (AID 1346891; calls by dose curve; note: series mostly up to about 58 µM)
# Summary of the method: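 TRHR-expressing HEK293 cells were plated 18 h at 37 °C/5% CO2, loaded with calcium dye 2 h at 37 °C, then given compound in DMSO; fluorescence was read kinetically for 3 min at 1 s intervals.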
# [19] = target: Estrogen receptor (Homo sapiens) (UniProt P03372); assay: qHTS assay to identify small molecule agonists of the estrogen receptor alpha (ER-alpha) signaling pathway in the presence of an antagonist (AID 1259383; calls by dose curve; note: top concentration of the series differs between compounds; nearly all actives have a fitted effect of over 15% in size)
# Summary of the method: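 Cells are hormone-deprived for 5 days (charcoal-stripped FBS, no phenol red), plated for 24hr, spiked with 10.0nM ICI-182,780, then dosed at 15 concentrations. After 22hr at 37C, ONE-Glo luminescence reports ERE-luciferase activity.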
# Sequence of Thyrotropin-releasing hormone receptor (Homo sapiens) (P34981 whole entry, looked up): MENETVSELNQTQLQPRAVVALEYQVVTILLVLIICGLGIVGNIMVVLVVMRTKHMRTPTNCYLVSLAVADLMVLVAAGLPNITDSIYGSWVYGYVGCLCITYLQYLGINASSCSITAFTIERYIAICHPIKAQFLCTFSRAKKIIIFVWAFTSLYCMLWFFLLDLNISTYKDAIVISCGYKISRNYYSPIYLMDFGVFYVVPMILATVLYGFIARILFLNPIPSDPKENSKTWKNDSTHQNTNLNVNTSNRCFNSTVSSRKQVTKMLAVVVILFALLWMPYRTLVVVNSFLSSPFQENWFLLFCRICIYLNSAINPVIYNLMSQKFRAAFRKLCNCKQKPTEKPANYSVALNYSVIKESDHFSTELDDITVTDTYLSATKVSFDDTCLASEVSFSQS
# Sequence of Progesterone receptor (Homo sapiens) (P06401 whole entry, looked up): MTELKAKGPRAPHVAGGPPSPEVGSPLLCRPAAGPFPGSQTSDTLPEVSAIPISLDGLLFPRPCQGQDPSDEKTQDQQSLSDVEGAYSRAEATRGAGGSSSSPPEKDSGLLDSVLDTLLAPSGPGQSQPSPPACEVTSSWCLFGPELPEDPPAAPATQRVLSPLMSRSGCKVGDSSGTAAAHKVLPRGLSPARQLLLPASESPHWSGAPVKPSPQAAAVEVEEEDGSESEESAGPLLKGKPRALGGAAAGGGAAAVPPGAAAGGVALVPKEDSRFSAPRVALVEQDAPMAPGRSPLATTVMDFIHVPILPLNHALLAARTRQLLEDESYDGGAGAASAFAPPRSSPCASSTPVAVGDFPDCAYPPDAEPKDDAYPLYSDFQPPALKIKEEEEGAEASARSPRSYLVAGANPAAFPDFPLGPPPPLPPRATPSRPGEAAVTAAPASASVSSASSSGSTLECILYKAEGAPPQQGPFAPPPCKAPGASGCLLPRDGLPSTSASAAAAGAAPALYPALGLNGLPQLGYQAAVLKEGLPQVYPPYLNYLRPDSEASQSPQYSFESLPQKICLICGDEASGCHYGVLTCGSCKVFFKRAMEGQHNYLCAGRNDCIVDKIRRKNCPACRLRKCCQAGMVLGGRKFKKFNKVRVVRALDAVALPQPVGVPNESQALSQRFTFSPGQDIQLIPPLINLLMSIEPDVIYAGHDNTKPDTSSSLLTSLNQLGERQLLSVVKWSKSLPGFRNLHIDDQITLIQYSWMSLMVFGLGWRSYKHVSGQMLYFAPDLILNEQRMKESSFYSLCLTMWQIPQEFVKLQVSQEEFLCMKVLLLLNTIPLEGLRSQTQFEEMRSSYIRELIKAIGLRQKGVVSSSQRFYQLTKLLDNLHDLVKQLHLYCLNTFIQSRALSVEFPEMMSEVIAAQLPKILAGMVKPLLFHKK
# Sequence of Thyrotropin receptor (Homo sapiens) (P16473 whole entry, looked up): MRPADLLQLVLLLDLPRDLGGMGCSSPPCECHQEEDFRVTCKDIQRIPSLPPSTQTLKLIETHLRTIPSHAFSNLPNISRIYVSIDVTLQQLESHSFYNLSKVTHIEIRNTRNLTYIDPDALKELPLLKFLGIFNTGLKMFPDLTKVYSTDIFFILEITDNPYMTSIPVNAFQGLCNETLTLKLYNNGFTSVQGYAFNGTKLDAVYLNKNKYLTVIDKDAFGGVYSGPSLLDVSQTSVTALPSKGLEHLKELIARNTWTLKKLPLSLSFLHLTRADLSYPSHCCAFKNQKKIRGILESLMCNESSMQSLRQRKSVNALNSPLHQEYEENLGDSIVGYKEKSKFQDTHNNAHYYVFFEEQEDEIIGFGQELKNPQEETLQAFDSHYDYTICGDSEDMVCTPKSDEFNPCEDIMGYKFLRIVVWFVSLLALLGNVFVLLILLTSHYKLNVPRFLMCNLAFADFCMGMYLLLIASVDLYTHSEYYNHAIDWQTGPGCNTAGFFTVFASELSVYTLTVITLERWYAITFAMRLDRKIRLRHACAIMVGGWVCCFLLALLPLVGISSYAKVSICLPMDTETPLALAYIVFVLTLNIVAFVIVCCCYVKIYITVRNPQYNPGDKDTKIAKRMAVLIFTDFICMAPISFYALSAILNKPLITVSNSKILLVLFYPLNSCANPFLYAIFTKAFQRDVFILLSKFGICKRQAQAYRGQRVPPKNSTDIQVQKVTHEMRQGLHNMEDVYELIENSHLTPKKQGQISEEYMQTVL
# Sequence of Estrogen receptor (Homo sapiens) (P03372 whole entry, looked up): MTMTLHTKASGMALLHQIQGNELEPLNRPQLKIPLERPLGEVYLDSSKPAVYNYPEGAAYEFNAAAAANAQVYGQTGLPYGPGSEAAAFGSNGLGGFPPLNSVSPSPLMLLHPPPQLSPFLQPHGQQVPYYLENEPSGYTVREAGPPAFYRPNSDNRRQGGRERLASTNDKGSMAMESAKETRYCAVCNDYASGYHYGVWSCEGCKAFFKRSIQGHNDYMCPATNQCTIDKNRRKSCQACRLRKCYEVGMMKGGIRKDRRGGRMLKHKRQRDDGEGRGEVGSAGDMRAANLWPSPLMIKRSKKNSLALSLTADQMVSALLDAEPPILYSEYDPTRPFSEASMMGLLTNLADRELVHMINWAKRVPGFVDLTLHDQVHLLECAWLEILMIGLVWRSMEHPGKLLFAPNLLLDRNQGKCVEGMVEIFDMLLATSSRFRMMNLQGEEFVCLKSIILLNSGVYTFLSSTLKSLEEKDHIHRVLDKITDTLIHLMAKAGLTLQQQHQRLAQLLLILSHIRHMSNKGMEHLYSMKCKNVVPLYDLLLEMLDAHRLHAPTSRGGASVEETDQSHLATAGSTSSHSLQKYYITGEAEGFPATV
SMILES,Potency [1],Potency [2],Potency [3],Potency [4],Potency [5],Potency [6],Potency [7],outcome [8],Potency [9],Potency [10],Potency [11],outcome [12],outcome [13],Potency [14],Potency [15],Potency [16],Potency [17],outcome [18],Potency [19]
C[C@H]1C[C@H]2[C@@H]3CCC4=CC(=O)C=C[C@]4(C)[C@@]3(F)[C@@H](O)C[C@]2(C)[C@@]1(O)C(=O)CO,inactive,inactive,inactive,11.9 µM (active),inactive,inactive,inactive,inactive,inactive,inactive,inactive,inactive,,,,,,,
CCC(O)OCCCOC (stereo unspecified),inactive,inactive,inactive,inactive,inactive,,inactive,inactive,22.4 µM (active) and inactive,inactive,5.59 µM (active) and inactive,inactive,inactive,inactive,inactive,inactive,inactive,inactive,
CCN(CC)c1ccc(C(=O)c2ccccc2C(=O)O)c(O)c1,,inactive,inactive,inactive,inactive,inactive,inactive,,inactive,inactive,,inactive,inactive,inactive,inactive,inactive,inactive,inactive,inactive
C#C[C@]1(O)CC[C@H]2[C@@H]3CCC4=CC(=O)CC[C@@H]4[C@H]3CC[C@@]21C,48.6 µM (active),inactive,inactive,,inactive,,inactive,inactive,inactive,inactive,61.1 µM (active),inactive,inactive,,,inactive,,,
O=C(O)c1ccc(C(=O)O)cc1,inactive,inactive,inactive,inactive,inactive,inactive,inactive,inactive,inactive,,inactive,inactive,inactive,,inactive,inactive,inactive,inactive,
Nc1ccccc1[N+](=O)[O-],inactive,inactive,inactive,inactive,inactive,,inactive,,inactive,,inactive,inactive,inactive,,inactive,inactive,inactive,inactive,
OCCOCCN1CCN(C2=Nc3ccccc3Sc3ccccc32)CC1,13.3 µM (active),inactive,inactive,inactive,inactive,,inactive,inactive,inactive,inactive,inactive,inactive,inactive,,inactive,inactive,inactive,inactive,
CN(C)CCOCCN(C)C,inactive,inactive,inactive,inactive,inactive,inactive,inactive,inactive,inactive,inactive,inactive,inactive,inactive,,inactive,inactive,,,
CCCCCCCCC/C=C/CC1CC(=O)OC1=O (stereo unspecified),,inactive,inactive,inactive,inactive,inactive,inactive,inactive,inactive,inactive,inactive,inactive,inactive,inactive,inactive,inactive,,,
CC1=CC(=O)NS(=O)(=O)O1,inactive,inactive,inactive,inactive,inactive,inactive,inactive,,inactive,inactive,inactive,inactive,inactive,inactive,inactive,inactive,inactive,inactive,
CC(C)CC(=O)CC(C)C,inactive,inactive,inactive,inactive,inactive,inactive,inactive,inactive,inactive,,inactive,inactive,,,inactive,inactive,,,
CCCCC(CC)CO (stereo unspecified),inactive,inactive,inactive,inactive,inactive,,inactive,,inactive,,inactive,inactive,inactive,inactive,inactive,inactive,,,
C=CCNC(N)=S,inactive,inactive,inactive,inactive,inactive,inactive,inactive,,inactive,,inactive,inactive,inactive,,inactive,21.2 µM (active) and inactive,inactive,inactive,
